Common to all, as to assay: NCI-60 one-dose screen, 48 h (100 = growth as untreated, 0 = no growth, -100 = all killed)
Holding throughout (details): 10 µM unless noted

Assay [1] deals with NCI-H23 lung.
Assay [2] concerns NCI-H226 lung.
Assay [3] deals with NCI-H322M lung.
For assay [4], the system named is NCI-H460 lung.
The test system of assay [5] is HOP-92 NSCLC.
Assay [6] concerns NCI-H522 lung.
The subject of assay [7] is A549/ATCC NSCLC.
The subject of assay [8] is 786-0 renal.
Assay [9] has as its system COLO 205 colon.
In assay [10] the test system is HOP-62 NSCLC.

Compounds without any hit were thinned out: in the full panel of roughly 83,000, 20% have a hit.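 Plates (96-well) were seeded with cells, treated with compound at one concentration, and incubated for 48 hours before percent growth was determined.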 Unmarked numbers belong to inactive results. Calls of active or inactive are those of the source. The calls were made as follows: active = growth percent below 10; inactive = the rest.

As to `O=C(CCCCCNC(=O)c1cc(=O)c(O)co1)Nc1ccccc1`, the growth in assay [1] was 99.1%; in assay [2] it was 105%; in assay [3] it was 97.2%; in [4], 111%; in assay [5], 99.8%; in assay [6], 90.9%. The growth was 97.6% in [7], 97.5% in assay [8] and 120% in assay [9].
Take `Ic1ccccc1I`: the growth is 98.9% in [1]; 90.5% in assay [2]; 126% in assay [3]; 104% in [4]; 90.2% in assay [5]; 100% in [6]. Further, the values for the growth in assay [7], in assay [8] and in [9] were 98.5%, 92% and 127%, respectively.
Turning to `COc1ccc(N2CCN(C(=O)c3sc4nc(C)c(Br)c(C)c4c3N)CC2)cc1`, the growth is 99.4% in assay [1]; 74.2% in assay [2]; 88% in [3]; 80% in assay [10]; 105% in [4]; 89.2% in assay [6]. Further, the figures for the growth in assay [7], in [8] and in assay [9] were 91.1%, 99.7% and 107%, respectively.
`CN(CCC(=O)c1ccccc1)CCC(=O)c1ccccc1`: the growth in [1] is 91.5%; in [2], 97.4%; in [3], 96.4%; in assay [4], 97.9%; in [5], 72.6%; in assay [6] it was -87.7% (active). The results for the growth in [7], in assay [8] and in assay [9] were 97.7%, 65.4% and 89.3%, respectively.
Consider `CSC(SC)=C(C#N)c1nc2ccccc2s1`, for which the growth was 58.3% in assay [1]; 59% in assay [2]; 79.4% in assay [3]; 57.7% in assay [4]; -12.8% (active) in [5]; 6.27% (active) in assay [6]. Moreover, the growth was 74.8% in [7], 61.8% in [8] and 112% in assay [9].
As to `COc1cccc(-c2cc(-c3cccc(Cl)c3)c(C#N)c(=O)[nH]2)c1`, the growth was 86.7% in [1]; 91.4% in assay [2]; 89.5% in assay [3]; 68.5% in [10]; 78.5% in [4]; 62.2% in [6]. The growth in [8] was 88.8%; in assay [9], 111%.
Consider `O=C(Cc1ccccc1)Nc1cccc(N=Cc2ccccc2O)c1`, for which the growth was 107% in [1]; 104% in assay [2]; 108% in assay [3]; 107% in assay [4]; 88.1% in assay [5]; 91.1% in assay [6]. Moreover, the growth is 99.3% in assay [7], 104% in assay [8] and 111% in [9].
In the case of `COC(=O)c1c2c(n3ccccc13)C(=O)c1ccccc1C2=O`, the growth in [1] was 44.9%; in assay [2] it was 73.8%; in assay [10], 68.7%; in assay [4], 1.15% (active); in assay [5] it was 77.8%; in assay [6], 54.4%. Further, the results for the growth in assay [7], in [8] and in assay [9] were -49.1% (active), 71.5% and 28.1%, respectively.
For `CN1CCN(Cc2ccc(NC(=O)c3cncc(C#Cc4cnc(N)c5ccc(F)cc45)c3)cc2C(F)(F)F)CC1`, the growth in assay [1] was 30.1%; in assay [2], 28.2%; in assay [3], 23.5%; in [4], -15.9% (active); in [6] it was -81.1% (active); in [7], 24.4%. For the same compound, the growth in [8] is -76.8% (active); in assay [9], -25.7% (active).
Consider `COc1ccc(C2=NN(C(C)=O)C(c3cn(-c4ccccc4)nc3-c3ccc(Cl)cc3)C2)cc1` (stereo not given), for which the growth in [1] was 9.25% (active); in assay [2] it was 33.6%; in [10], -19.3% (active); in assay [4] it was 5.58% (active); in assay [5] it was 18.1%; in assay [6] it was 47.5%. Further, the growth in assay [7] is 14.3%; in [8] it was -17.5% (active); in assay [9] it was 4.9% (active).
`Cc1cc2c(cc1C)N(C(=O)CCl)CC(=O)N2`: the growth in [1] was 55.7%; in assay [2], 33.1%; in assay [10] it was 73.4%; in assay [4] it was 88.7%; in [5], 93.4%; in assay [6], -81.7% (active). Besides, the growth was 51.2% in assay [8] and -95.6% (active) in assay [9].
On to `O=C1c2ccccc2C(=O)C1c1ccc(Br)cc1`, for which the growth was 81.6% in [1]; 103% in assay [2]; 115% in assay [10]; 102% in assay [4]; 75.1% in assay [5]; 96.9% in assay [6]. Also, the results for the growth in assay [7], in assay [8] and in assay [9] were 108%, 93.9% and 113%, respectively.
In the case of `CN1C(=O)/C(=C2\SC(=Nc3ccccc3)N(Nc3ccccc3)C2=O)c2ccccc21`, the growth was 94.1% in assay [1]; 93.8% in [2]; 101% in [4]; 100% in assay [5]; 94.5% in assay [6]; 98.6% in assay [7]. For the same compound, the growth is 107% in [8] and 112% in assay [9].
On to `COc1ccc(C[n+]2c3ccccc3n3c4ccc(N)cc4ccc32)c(OC)c1OC`, for which the growth is 48.9% in assay [1]; 61.4% in assay [2]; 52.9% in [10]; 73.6% in [4]; -0.227% (active) in [5]; 11% in assay [6]. Besides, the growth was 63% in assay [7], 75.9% in [8] and 15.5% in assay [9].
As to `Nc1nc(N)c2c(n1)NC(c1ccc(Cl)cc1)C1CCc3ccccc3C1=N2` (stereo not given), the growth was 47.2% in assay [1]; 60.2% in [2]; 22.7% in [4]; 94.3% in assay [5]; 76.7% in [6]; 64% in assay [7]. Also, the figures for the growth in assay [8] and in [9] were 64.4% and 51.6%, respectively.

The values are drawn from PubChem BioAssay (NCI).
